The text below walks through data of the supplement of paper PMC10933113.

Each structure is given as a SMILES string. Structures can show the parent of a compound that is named as a salt. ± gives the uncertainty stated by the source.

The assay relates to THP-1. The assay is described as follows: CD54 surface expression induction over DMSO control (% over DMSO); higher = stronger dendritic cell activation. To be noted: exposure time: 24 h. The procedure: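 hCLAT-like CD54 and CD86 surface expression on THP1 cells after 24 h exposure at a single concentration (highest non-cytotoxic concentration, or 100-200 µM if not cytotoxic). Flow cytometry (iQue) was run on 5,000 live cells.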
Take `CC(C)NC(=O)c1ccc(C=O)cc1` [N-isopropyl-4-formylbenzamide] (100 µM): the “CD54 surface expression induction” value is -11.6 ± 1.7.
With `COc1ccc(-c2cc(=S)ss2)cc1` [Anethole trithione] (100 µM), the “CD54 surface expression induction” value is -12.4 ± 13.
With `O=C1c2cccc(O)c2C(=O)c2c(O)cccc21` [Danthron] (100 µM) the figure was 16.5 ± 0.49.
Take `Clc1ccccc1-c1nc(-c2ccncc2)no1` [Pifexole] (100 µM): the “CD54 surface expression induction” value is -5.59 ± 1.4.
The value for `COP(=O)(O)OP(=O)(O)OC` [Dimethyl dihydrogen diphosphate] (200 µM) was -11.2 ± 2.4; that for `N=C(N)NN=C(/C=C/c1ccc([N+](=O)[O-])o1)/C=C/c1ccc([N+](=O)[O-])o1` [Nitrovin] (10 µM) was 76.1 ± 15.
With `CC(=O)Oc1ccc(C(c2ccc(OC(C)=O)cc2)c2ccccn2)cc1` [Bisacodyl] (100 µM) the figure was -7.9 ± 29; with `COC(=O)Nc1nc2cc(Sc3ccccc3)ccc2[nH]1` [Fenbendazole] (100 µM), -38.1 ± 4.2; with `CCCCCCCCCCCCO` [1-Dodecanol] (100 µM), 9.85 ± 8.8.
With `CN(C)c1ccc(C(=C2C=CC(=[N+](C)C)C=C2)c2ccccc2)cc1` [Malachite green oxalate*] (10 µM) the figure was 132 ± 20; with `CCCCCOc1ccccc1/C(=C\SC)n1ccnc1` [Neticonazole] (100 µM), 17.2 ± 5; with `c1ccc(-c2ccccn2)nc1` [2,2'-Dipyridyl] (200 µM), -9.09 ± 20.
In the case of `Nc1ccc(/N=N/c2ccccc2)c(N)n1` [Phenazopyridine hydrochloride] (100 µM), the “CD54 surface expression induction” value is -3.19 ± 0.03.
The value for `O=C(CS)Nc1ccccc1` [Thioglycolic acid anilide] (300 µM) was 24 ± 1.8; that for `COC(=O)Nc1nc2ccc(C(=O)C3CC3)cc2[nH]1` [Cyclobendazole] (100 µM) was -7.19 ± 4.8.
With `CCCCCCCCCCC=CC1CC(=O)OC1=O` (stereo not given) [3-(Dodecenyl)dihydro-2,5-furandione] (200 µM), the “CD54 surface expression induction” value worked out at 16 ± 37.
For `Cc1cc(C2(c3cc(C)c(O)cc3C)OS(=O)(=O)c3ccccc32)c(C)cc1O` [p-Xylenol blue] (200 µM), the “CD54 surface expression induction” value was 8.91 ± 6.7.
The value for `CCCOc1ccc2[nH]c(NC(=O)OC)nc2c1` [Oxibendazole] (100 µM) was -37.7 ± 6.7; that for `Oc1c(Br)cc(Br)c2cccnc12` [Broxyquinoline] (100 µM) was 49.3 ± 18.
The value for `C#CCN(C)CCCOc1ccc(Cl)cc1Cl` [Clorgyline hydrochloride] (100 µM) was -7.99 ± 0.71; that for `CCOC(=O)CCC(=O)OCC` [Diethyl butanedioate] (200 µM) was -4.24 ± 4.1; that for `Nc1cc(-c2ccncc2)c[nH]c1=O` [Amrinone] (100 µM) was -1.65 ± 0.59.
As to `O=C1Nc2ccccc2C1(c1ccc(O)cc1)c1ccc(O)cc1` [Oxyphenisatin] (100 µM), the “CD54 surface expression induction” value amounted to 15.6 ± 12.
The value for `CNc1ccc(O)cc1` [4-(Methylamino)phenol Sulfate] (10 µM) was 17.6 ± 8.6; that for `O=C(NS(=O)(=O)/C=C/c1cccs1)c1ccc(F)cc1Br` (200 µM) was 4.11 ± 1.7.
With `Clc1ccc2c(c1)Nc1ccccc1S2` [2-Chlorophenothiazine] (100 µM) the figure was -15.3 ± 22; with `COc1cccc2c1C(=O)c1c(O)c3c(c(O)c1C2=O)C[C@@](O)(C(=O)CO)C[C@@H]3O[C@H]1C[C@H](N)[C@H](O)[C@H](C)O1` [Doxorubicin*] (10 µM), 187 ± 27; with `Oc1ccc2ccccc2c1N=Nc1ccccc1` [C.I. Solvent Yellow 14] (200 µM), -0.27 ± 5.9.
Regarding `Cc1ccc2c(c1[N+](=O)[O-])C(=O)c1ccccc1C2=O` [2-Methyl-1-nitroanthraquinone] (10 µM), the “CD54 surface expression induction” value was found to be 4.18 ± 2.8.
The value for `CC/C=C\C/C=C\C/C=C\CCCCCCCC(=O)OCC` [Ethyl linolenate] (10 µM) was -3.84 ± 2.1; that for `O=c1[nH]sc2cc(Cl)ccc12` [Ticlatone] (10 µM) was -4.79 ± 7.2; that for `CCCCCCCCCCCCN(CCO)CCO` [Lauryldiethanolamine] (10 µM) was -10.1 ± 4.7.
The value for `c1ccc2[nH]c(-c3cscn3)nc2c1` [Thiabendazole] (100 µM) was -2.19 ± 1.1; that for `COc1ccc(C(=O)c2ccc(C)cc2)c(O)c1` [Mexenone] (300 µM) was -5.78 ± 3.4.
With `Nc1ccccc1N` [1,2-Phenylenediamine*] (200 µM) the figure was 161 ± 20.
With `Cc1cccc(N(C)C(=S)Oc2ccc3c(c2)C2CCC3C2)c1` (stereo not given) [Tolciclate] (100 µM), the “CD54 surface expression induction” value was found to be 1.18 ± 1.2.
For `C=C(C)C(=O)Nc1ccc(Cl)c(Cl)c1` [Chloranocryl] (100 µM), the “CD54 surface expression induction” value worked out at 0.25 ± 0.41.
In the case of `NC(=O)n1c(O)c(C(=O)c2cccs2)c2cc(Cl)ccc21` [Tenidap*] (200 µM), the “CD54 surface expression induction” value came to 157 ± 35.
Consider `O=C(O)c1cc(O)c2ccccc2c1O` [1,4-dihydroxy-2-naphthoic acid*] (10 µM), for which the “CD54 surface expression induction” value was determined as 374 ± 47.
With `C=CCOC(=O)/C=C\C(=O)OCC=C` [Diprop-2-en-1-yl (2Z)-but-2-enedioate] (203 µM) the figure was -3.66 ± 5.6.
